# About 83,000 compounds went through this panel and 20% of them were active in at least one assay; those are over-represented in the sample as a whole.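 Negative percent growth values reflect cell death: -40 means 40% of the cells present at the start died, and -100 means all died.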 Values without a mark were called inactive. Calls of active or inactive are those of the source. The calls were made as follows: active = growth percent below 10; inactive = the rest.
# What was measured:
# Experiment in all cases: NCI-60 one-dose screen, 48 h (100 = growth as untreated, 0 = no growth, -100 = all killed)
# [1] = tested on: HT29 colon; details: 10 µM unless noted
# [2] = tested on: SNB-75 CNS; details: 10 µM unless noted
# [3] = tested on: SNB-19 CNS; details: 10 µM unless noted
# [4] = tested on: U251 CNS; details: 10 µM unless noted
# [5] = tested on: PC-3 prostate; details: 10 µM unless noted
# [6] = tested on: SK-MEL-5 melanoma; details: 10 µM unless noted
# [7] = tested on: UACC-62 melanoma; details: 10 µM unless noted
# [8] = tested on: LOX IMVI melanoma; details: 10 µM unless noted
# [9] = tested on: SK-MEL-28 melanoma; details: 10 µM
# [10] = tested on: SK-MEL-2 melanoma; details: 10 µM unless noted
Compound,growth [1],growth [2],growth [3],growth [4],growth [5],growth [6],growth [7],growth [8],growth [9],growth [10]
Nc1nc(Nc2cccc(F)c2)nc2ccccc12,6.89% (active),56.1%,57.5%,38%,44.3%,16%,41.3%,17.2%,44.4%,50.6%
CCCCCCCCCCCCCCn1cc(C2=C(c3coc4ccc(OC)cc34)C(=O)NC2=O)c2ccccc21,77.1%,80.6%,101%,97.9%,109%,107%,95.9%,101%,101%,104%
C[C@@H](C(=O)NCCCC#Cc1cnc(Nc2ccc(C#N)cc2)nc1NC1CC1)N(C)C(=O)/C=C/CN(C)C,19.3%,80.5%,58.9%,21.4%,63.2%,35.9%,52.2%,49%,52.1%,65.3%
COc1cc(C2CC(c3ccc(Nc4nc(NCCO)nc(N5CCOCC5)n4)cc3)=NN2c2cc(Cl)cc(Cl)c2)cc(OC)c1OC (stereo unspecified),33.6%,28.2%,72.6%,47.7%,34.1%,60.1%,48.6%,30.9%,72.8%,94.7%
CC(=O)c1ccc(Cc2ccc(C(C)=O)s2)s1,103%,96.9%,98.8%,98%,93.8%,100%,96.4%,93.7%,112%,98.9%
CNCCNc1nc2ccccc2c2c(=O)c3cc(F)ccc3sc12,-30.9% (active),47.4%,69.1%,-53.3% (active),34%,88.1%,22.3%,17.7%,84.6%,85.2%
O=S1(=O)N(Cc2ccccc2)[C@@H](Cc2ccccc2)[C@H](O)[C@H](O)[C@H](Cc2ccccc2)N1Cc1ccccc1,6.95% (active),13.3%,17%,4.33% (active),4.89% (active),-1.02% (active),5.81% (active),-11.3% (active),,-5.68% (active)
COc1ccc(C2C3=C(COC3=O)N(CCO)c3cc4c(cc32)CCC4)cc1 (stereo unspecified),15.4%,42.4%,62.2%,42%,54.6%,35.7%,48.3%,51%,,77.9%
Cc1ccc(NC2=CC(=O)C(=O)c3ccccc32)c(C)c1,48.4%,35.2%,28.1%,33.3%,35.4%,-97.3% (active),-59.5% (active),-23.2% (active),,76.6%
CC1=C(C(=O)OCC2CCN(C(=O)OC(C)(C)C)CC2)[C@H](c2cccc(Br)c2)C2=C(CC(C)(C)CC2=O)N1,16.7%,47.8%,42.5%,30%,17.5%,-32.8% (active),36.1%,17.5%,50.1%,61.1%
O=C(c1ccccc1)N(C(=S)NCCc1ccc(Cl)cc1)c1ccccc1,101%,118%,104%,87.6%,83.3%,98.3%,96.9%,68.2%,113%,99.9%
COc1cc(C2C3=C(COC3=O)N(CCO)c3cc4c(cc32)CCC4)cc(OC)c1O (stereo unspecified),0.722% (active),3.02% (active),31.2%,15.3%,31.7%,11.8%,39.8%,28.2%,,89%
